Most compounds without a hit are left out; they make up all but 5.1% or so of the library.
Tau fil binding – binders of human tau filaments. AID 596. recombinant tau filaments, thioflavin S fluorescence, 15 h; filaments grown with octadecylsulfate alongside compound. P10636. 71,000 tested, 2% active. Potency, µM (titrated, usually from 57.1 µM);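 also: actives lower thioflavin S fluorescence by blocking filaments or displacing dye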
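Quantitative HTS: thioflavine S signal from ODS-induced tau filaments, excited at 450 nm, emission 510 nm. Conditions: 1 uM tau, 30 uM ODS, 15 h at 37 C, pH 7.4.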
DNA Pol III inh – inhibitors of bacterial DNA polymerase III holoenzyme; reconstituted DNA polymerase III holoenzyme replication, biochemical; Potency, µM (titrated, usually from 57.1 µM); 71,000 tested, 0.25% active; AID 603
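Reconstituted *E. coli* holoenzyme (0.35 nM Pol III, 1 nM beta, 154 nM SSB, 2 nM primase) was preincubated with compound for 15 min at RT. Synthesis on 1.4 nM ssM13Gori ran 35 min, then was stopped with PicoGreen/EDTA and read as dsDNA fluorescence.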
Hsp90 Hop PPI – changes Hsp90-Hop TPR2A binding signal, up or down | AlphaScreen TPR2A-His6 binding biotin-Hsp90 C-terminal peptide | Potency, µM (doses to about 57 µM) | 71,000 tested, 0.44% active | AID 595; active = well fitted curve in either direction with a large enough effect; inconclusive = small, poorly fitted or top-dose-only effect, or another doubt
HEK293 cAMP ctrl – counter-screen for TSHR agonists: cAMP increase in parental HEK293. Potency, µM (series often up to 57.1 µM), actives largely listed as activators. 73,000 tested, 2.5% active. parental HEK293 CNG cAMP sensor, membrane potential fluorescence. AID 938; also: nearly all actives have a fitted effect of over 55% in size
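Parental HEK 293 cells stably expressing a cAMP-gated CNG channel were loaded with membrane potential dye containing 100 uM RO 20-1724 for 60 min. Compound added for 30 min; depolarization read as fluorescence intensity at 590 nm.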
TSHR agonist – activates the human thyroid stimulating hormone receptor | Potency, µM (highest dose often 57.1 µM), usual class: activators | P16473 | HEK293-CNG-TSHR cells (CNG channel as cAMP sensor), membrane potential dye, cAMP | AID 926 | 73,000 tested, 0.48% active; active = well fitted activation curve with a large enough effect in the main read-out, with a control signal flat, not every such curve was filed as active; inconclusive = small, poorly fitted or top-dose-only effect, or a change in a side signal; inactive = no such curve, though single readings can be large or run the other way; reference of the percent scale not stated here;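 also: the control signal comes from parental cells without the receptor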
Target sequence (P16473 whole entry, looked up): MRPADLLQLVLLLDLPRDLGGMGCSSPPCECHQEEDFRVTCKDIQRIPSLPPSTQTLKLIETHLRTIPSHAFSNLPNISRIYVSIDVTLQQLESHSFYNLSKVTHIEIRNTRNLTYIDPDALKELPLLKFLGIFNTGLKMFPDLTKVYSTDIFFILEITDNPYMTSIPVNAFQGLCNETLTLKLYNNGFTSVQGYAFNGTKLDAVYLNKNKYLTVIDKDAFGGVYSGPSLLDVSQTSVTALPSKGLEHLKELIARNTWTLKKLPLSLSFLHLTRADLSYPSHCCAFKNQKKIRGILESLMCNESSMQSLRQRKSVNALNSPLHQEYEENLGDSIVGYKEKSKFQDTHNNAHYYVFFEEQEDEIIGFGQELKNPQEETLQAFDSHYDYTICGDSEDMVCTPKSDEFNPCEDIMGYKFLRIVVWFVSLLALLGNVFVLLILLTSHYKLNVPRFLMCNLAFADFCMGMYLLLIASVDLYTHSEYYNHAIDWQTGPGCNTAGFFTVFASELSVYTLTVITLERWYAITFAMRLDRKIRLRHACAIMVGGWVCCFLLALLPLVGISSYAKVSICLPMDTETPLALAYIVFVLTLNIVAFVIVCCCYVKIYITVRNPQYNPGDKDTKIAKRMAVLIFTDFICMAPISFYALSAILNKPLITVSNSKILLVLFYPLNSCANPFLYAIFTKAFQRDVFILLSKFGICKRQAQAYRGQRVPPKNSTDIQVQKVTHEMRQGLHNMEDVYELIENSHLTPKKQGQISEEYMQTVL
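HEK 293 cells stably expressing TSHR and a cAMP-gated CNG channel; parental CNG-only cells as counterscreen. Cells preloaded 60 min with membrane potential dye plus 100 uM RO 20-1724, then compound 30 min; fluorescence read at 590 nm.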
Hsp90-TPR2A inh – confirmation and counter-screen of Hsp90 TPR2A co-chaperone interaction disrupters. shares compounds with Hsp90 Hop PPI. AlphaScreen TPR2A-His6 / biotin-Hsp90 peptide binding. activity, negative = inhibition, % at 40 µM or 46 µM, hits read low. 45 tested, 100% active. AID 632;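 active = compound lowering the Hsp90 and TPR2A binding signal, whether or not the linker counterscreen also flagged it as an artifact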
Numbers stand for hits; – = inactive; ? = inconclusive; · = not tested or not shown; ! = a repeat was not active; [ ] = dose if it differs, or a comment. Unless noted, calls follow the shape of the dose curve; as a rule, active = well fitted curve in the direction sought with a large enough effect; inconclusive = small, poorly fitted or top-dose-only effect, or another doubt; inactive = no such curve, though single readings can be large; an effect the other way counts as inactive or inconclusive.

SMILES	Tau fil binding	DNA Pol III inh	Hsp90 Hop PPI	HEK293 cAMP ctrl	TSHR agonist	others
COC(=O)C/C=C\[C@@H](C)[C@@H](/C=N\OC[C@@H](O)[C@H]1O[C@H]2OC(C)(C)O[C@H]2[C@@H]1O)OC	·	·	·	–[11.4 µM]	–[11.4 µM]
CCOC(=O)N1CCN(c2ccc(C(=O)c3cccc(F)c3)cc2)CC1	–	–	–	20µM	?
COc1ccccc1NC(=O)CSc1nnc(-c2ccco2)o1	–	–	–	–	–
CN1c2ccccc2C(C)(C)C12C=Cc1cc(O)ccc1O2 (stereo not drawn)	25µM	–	?	–	–
CCC(c1nnc(SCC(=O)Nc2ccc(C(=O)Nc3ccccc3OC)cc2)o1)N(C)C (stereo not drawn)	20µM	–	–	–	–
COC(=O)c1ccccc1NC(=O)c1cc2sccc2n1C	?	–	–	–	–
Cc1ccc(C2Nc3ccccc3-c3nc4ccccc4n32)o1 (stereo not drawn)	–	–	–	20µM	?
COc1cc(NC(=O)c2ccccc2)c(OC)cc1NC(C)=O	–	–	?	–	–
COc1ccc(OCCCC(=O)N2CCCc3ccccc32)cc1	–	–	–	16µM	?
CC1CCCN(c2nc3ccsc3c(=O)s2)C1 (stereo not drawn)	–	–	?	25µM	?
COc1ccc(-c2noc(Cc3ccc(Cl)cc3)n2)cc1OC	–	–	?	–	25µM
CCOC(=O)CSc1nc2c(sc(=S)n2Cc2ccco2)c(=O)n1-c1ccccc1	–	–	–	1.26µM	?
N/N=C1/c2ccccc2N[C@H]1OC(=O)Nc1ccccc1	3.2µM	?	–[11 µM]	–[11.4 µM]	–[11.4 µM]
Cc1ccc(NC(=O)CCCCCC2NC(=O)NC2C)cc1 (stereo not drawn)	–	–	0.013µM	–	–	Hsp90-TPR2A inh=-99[alpha-screen platform artifact]
CCn1nc(NC(=O)c2ccncc2)c2cc3ccccc3nc21	–	–	–	–	–
COC(=O)c1nnn(-c2nonc2N)c1CN1CCc2ccccc21	–	–	–	–	–
Cc1ccccc1-n1c(C)nc2ccccc21	–	–	–	–	25µM
COc1ccccc1N1CCN(CCCNc2cc(=O)n(C)c(=O)n2C)CC1	–	–	?	13µM!	?
O=C(O)c1cc2nc3c(c(C(F)(F)F)n2n1)CCc1ccccc1-3	–[11.4 µM]	–[11.4 µM]	–[11 µM]	–[11.4 µM]	–[11.4 µM]
Fc1ccc(-c2nc3nc4ccccc4nc3n2Cc2ccco2)cc1	15.8µM	–	–	?	?
CCN(CC)CC[n+]1ccc2c(C)c3[nH]c4ccccc4c3c(C)c2c1	–[11.4 µM]	4µM	–[11 µM]	–[11.4 µM]	–[11.4 µM]
Cc1nc(N2CCOCC2)c2cc(-c3ccccc3)sc2n1	–	–	–	25µM	?
Cn1c(=O)[nH]c2nnc(-c3ccccc3)nc2c1=O	·	·	·	·	·	Hsp90-TPR2A inh=–
CCCCC1CN2C(CCC(C)C2c2ccc(Br)cc2)C(=O)O1 (stereo not drawn)	·	·	·	–[11.4 µM]	?
CC1CCN(C(=O)CSc2nnc(-c3cc4ccccc4cc3O)n2Cc2ccco2)CC1	–	–	–	–	25µM
SMILES	Tau fil binding	DNA Pol III inh	Hsp90 Hop PPI	HEK293 cAMP ctrl	TSHR agonist	others
COc1ccccc1NC(=O)c1ccc(-c2ccccc2F)o1	–	–	–	25µM	?
Cc1cc(Nc2ccccc2N2CCOCC2)n2ncnc2n1	20µM	–	–	–	–
CC(=O)Nc1ccc(Cc2ccc3[nH]c(=O)cc(C)c3c2)cc1	–[11.4 µM]	–[11.4 µM]	–[11 µM]	–[11.4 µM]	–[11.4 µM]
Cc1nnc(SCc2nnc(-c3ccc(Cl)cc3)o2)n1-c1ccccc1	–	–	–	–	–[11.4 µM]
CC(C)[C@@H](OCc1ccccc1)[C@H](C)/C=N\O[C@@H](C)c1cn([C@H](CO)Cc2ccccc2)nn1	·	·	·	–[11.4 µM]	–[11.4 µM]
COC(=O)c1c(-c2cc(OC)c(OC)c(OC)c2)c2ccnc(OCc3ncccn3)c2c(=O)n1Cc1ccnc(C)c1	?	–	–	–	–
COc1ccc(C[N+](C)(C)N)cc1OC	–[11.4 µM]	–[11.4 µM]	–[11 µM]	–[11.4 µM]	–[11.4 µM]
CC/C(C)=N/O	–	–	–	–	–
O=C(NC1CCCCC1)C(c1ccco1)N(Cc1ccco1)C(=O)c1ccco1 (stereo not drawn)	–	–	–	15.8µM	?
COc1cc(NS(C)(=O)=O)c(OC)cc1NC(=O)c1ccccc1	16µM	–	–	–	–
Brc1ccc2c(c1)c1nc3ccccc3nc1n2CCN1CCOCC1	16µM	–	–	–	–
CCOC(=O)CCN1C(=O)[C@H]2[C@H]3[C@H](O)[C@H](O)C/C(=N/OC[C@@H](O)COCc4ccco4)[C@H]3CC[C@@H]2C1=O	·	·	·	–[11.4 µM]	–[11.4 µM]
COC(=O)c1cccc(NC(=O)c2cc3sccc3n2C)c1	–	–	–	13µM	?
Cc1ccccc1N=C(N)Nc1ccccc1C	?	–	–	16µM	?
Cc1ccc(Cl)cc1N1CCN(S(=O)(=O)c2ccc3c(c2)OCCO3)CC1	–	–	–	–	–

Screening results (PubChem BioAssay)
